An excerpt weighted towards active compounds, which were near 1.7% of everything screened.
PTHR1 agonist: activates the human parathyroid hormone receptor PTHR1; Potency, µM (titrated, usually from 115 µM), for inactives: top-dose activation, actives largely listed as activators; Q03431; 0.075% of 410,000 active; HEK293 GP2 PTHR1 cells, GloSensor cAMP luminescence, 1 h; also: nearly all actives have a fitted effect of over 55% in size
Target sequence (Q03431 whole entry, looked up): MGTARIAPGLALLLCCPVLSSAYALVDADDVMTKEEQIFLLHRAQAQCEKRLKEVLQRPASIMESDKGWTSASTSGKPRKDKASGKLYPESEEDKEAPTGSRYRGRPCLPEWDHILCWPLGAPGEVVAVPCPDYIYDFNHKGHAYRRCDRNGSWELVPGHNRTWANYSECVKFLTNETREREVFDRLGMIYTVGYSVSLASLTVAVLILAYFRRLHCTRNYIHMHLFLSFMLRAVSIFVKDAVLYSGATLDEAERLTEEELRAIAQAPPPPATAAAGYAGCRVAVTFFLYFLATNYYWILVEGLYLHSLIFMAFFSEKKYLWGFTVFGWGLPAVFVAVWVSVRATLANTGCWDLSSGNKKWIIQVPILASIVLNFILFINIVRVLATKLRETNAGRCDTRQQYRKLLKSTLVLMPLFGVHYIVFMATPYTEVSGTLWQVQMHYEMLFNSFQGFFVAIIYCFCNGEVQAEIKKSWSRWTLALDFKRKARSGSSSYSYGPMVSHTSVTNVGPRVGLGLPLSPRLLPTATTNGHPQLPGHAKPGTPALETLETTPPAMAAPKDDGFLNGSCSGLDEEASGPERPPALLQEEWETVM
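HEK-293-derived GP2 cells expressing PTHR1 and a GloSensor cAMP reporter, 3,000/well, plated overnight, given luciferin plus IBMX (each 0.5 mM as added) for 1 h at 37 °C, then compound for 1 h at 37 °C. Luminescence was read after 15 min at room temperature.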
GLP1R ag: GLP-1 receptor (human) agonism; HEK293 GLP-1R CRE-luciferase, luminescence, 4-6 h; cells express a hypersensitive GLP-1R form; Potency, µM (titrated, usually from 45.6 µM), without a hit: at the top dose activation, usual class: activators; 0.007% of 380,000 active; AID 624172; also: % of control where 0% means no effect
GLP1R inv ag: GLP-1 receptor (human) inverse agonism | P43220 | HEK293 GLP-1R CRE-luciferase, luminescence, 24 h; GLP-1R form is constitutively active | Potency, µM (series often up to 38.3 µM), for the others: at the highest dose activity change, negative = inhibition, most hits filed as inhibitors | 1.6% of 410,000 active; also: % is scaled to controls: 0 for no effect and ±100 for the full control effect; nearly all actives have a fitted effect of over 55% in size
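qHTS in 1536-well format: reporter HEK293 cells expressing constitutive GLP-1R activity in DMEM + 10% Nu serum, 24 hr with compounds at 37 deg C, luminescence read after 12 min with detection reagent.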
GLP1R cytotox: cytotoxicity counter-screen for GLP-1 receptor inverse agonists. 0.13% of 410,000 active. AID 624418. HEK293 cAMP-luciferase reporter cells, luminescence, 24 h. Potency, µM (doses to about 38.3 µM), for the others: at the highest dose activity change, negative = inhibition, usual class: inhibitors;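 also: loss of luciferase light is scored as toxicity; % is scaled to controls: 0 for no effect and ±100 for the full control effect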
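Seeding density was 200 cells/uL; after overnight-length (12 h) culture, 23 nL compounds went on for 24 h at 37 °C. Readout used a luciferase detection reagent, luminescence taken after 12 min at room temperature.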
The depositor's hits bear a star; i = inactive; ? = inconclusive; . = not tested or not shown; ! = not confirmed by another sample; [ ] = dose if it differs, or a comment. Calls follow the shape of the dose curve; as a rule, active = well fitted curve in the direction sought with a large enough effect; inconclusive = small, poorly fitted or top-dose-only effect, or another doubt; inactive = no such curve, though single readings can be large; an effect the other way counts as inactive or inconclusive. Potency is read from the fitted curve at half-maximal effect.

SMILES	PTHR1 agonist	GLP1R ag	GLP1R inv ag	GLP1R cytotox
COc1cccc2nc3c(C(=O)NCCN(C)C)cccc3cc12	-24%	-28%	13µM*	-1%
CC(C)c1nc2cc(C(=O)N3CCNC(=O)C3c3ccc(F)cc3)ccc2o1 (configuration not stated)	-16%	0%	19%	-6%
COc1ccc(Cl)cc1NC(=O)Cn1nc(C(F)(F)F)c2c1CCCC2	-8%	-9%	13µM*	5%
CCOc1ccc(NC(=O)c2cccc(-n3cnnn3)c2)cc1	i	-2%	4%	2%
Cc1[nH]ccc2cc3nc4ccccc4c3cc12	i	-2%	10µM*	-1%
CCOC(=O)c1c(C)[nH]c(C)c1C(=O)CSc1nc2ccccc2n1CC	-21%	7%	-18%	-22%
Cc1nn(Cc2c(F)c(F)c(F)c(F)c2F)c(C)c1NC(=O)c1ccc(COc2ccccc2Cl)cc1	-14%	1%	-8%	-15%
CCCCCCSc1cccc(-c2nc3cc(C)ccn3c2NCc2ccccc2)c1	-25%	0%	5µM*	?
Cc1cc2nc(-c3ccc[nH]c3=O)[nH]c2cc1C	-10%	16%	3.5µM*	74%
CCOc1ccccc1N=C1SC(CC(=O)Nc2ccc(OC)cc2OC)C(=O)N1CCC1=CCCCC1 (configuration not stated)	-19%	0%	2.8µM*	2%
COc1ccc(C(=O)Nc2nc3ccccc3[nH]2)cc1	-32%	-5%	?	?
O=S(=O)(NCCc1csc(-c2cccnc2)n1)c1ccc(Cl)s1	-51%	-3%	-15%	10%
CCN(CC)CCCNc1ncnc2scc(-c3ccc(F)cc3)c12	-9%	-13%	7.1µM*	-9%
COC(=O)[C@H](C)N(Cc1ccc(Cl)c(Cl)c1)S(=O)(=O)CCNC1CCCC1	i	-4%	13µM*	-2%
C=CCN(Cc1cc(OC)ccc1OC)C(=O)c1cc2ccc(OC)cc2[nH]1	-19%	11%	11µM*	-4%
CCCN(CCC)Cc1c(C(=O)N/N=C/C(C)=C\c2ccco2)nnn1-c1nonc1N	-12%	0%	3.5µM*	-30%
Cc1c(C(=O)Nc2ccc(C(=O)O)cc2)nnn1-c1ccccc1	-23%	.	1.8µM*	2%
CN(C)S(=O)(=O)c1ccc(Cl)c(NC(=O)CN2CCCCCC2)c1	-3%	23%	?	16%
CCc1ccc(CNC(=O)Cn2ccc3cc(S(=O)(=O)N4CCCCCC4)ccc32)cc1	-29%	.	?	-3%
CC1=CC(C)(C)n2c(O)c(N=NC(N)=S)c3cccc1c32	-6%	1%	4.5µM*	?
COc1ccc(Cl)cc1NC(=O)Cn1nc(C(F)(F)F)c2c1CCC2	-2%	-8%	?	3%
CC(=O)OCC(=O)Nc1ccccc1C	i	-2%	12%	-5%
COc1cccc(NC(=O)CN(C)C(=O)c2cccc(S(=O)(=O)N3CC4(C)CC3CC(C)(C)C4)c2)c1 (configuration not stated)	i	9%	2%	2%
COc1ccc(CCNc2oc(COc3ccccc3)nc2C#N)cc1	-9%	3%	?	-3%
CCCC(C)NCC(=O)Nc1ccccc1-c1ccccc1 (configuration not stated)	-92%	3%	-4%	1%
SMILES	PTHR1 agonist	GLP1R ag	GLP1R inv ag	GLP1R cytotox
Cc1ccc(-n2nnnc2SCC(=O)NC2CCCc3ccccc32)c(C)c1 (configuration not stated)	-45%	9%	10µM*	-8%
COc1ccc(N(CC(=O)NC2CC3CCC2C3)S(=O)(=O)c2ccc(C)cc2)cc1OC (configuration not stated)	-10%	8%	15%	-2%
CCOC(=O)Nc1ccc2c(c1)C(=NNC(N)=S)c1ccccc1-2	-39%	-18%	?	4µM*
COc1cc(CNCCO)cc(Br)c1OCc1ccccc1Cl	i	-1%	6.3µM*	?
O=C(NCc1nnc2c(C(F)(F)F)cc(Cl)cn12)c1cccnc1	i	-4%	10%	2%
O=C(Cc1cccc2ccccc12)NC(NC(=S)Nc1ccccc1Cl)C(Cl)(Cl)Cl (configuration not stated)	-24%	-16%	4.5µM*	-17%

From PubChem BioAssay
